“And” between values parts separate entries of the source, which are not always exact repeats. Equal entries are not always repeated. Screen size: about 5,600 compounds; about 150 (2.7%) showed an effect of 50% or more. This excerpt belongs to a sample that is enriched for strong results.
Tests used:
[1] = biological target: T1, Protein deacetylase HDAC6 (Homo sapiens) (UniProt Q9UBN7); conditions: at 10 µM
T1 sequence (whole entry): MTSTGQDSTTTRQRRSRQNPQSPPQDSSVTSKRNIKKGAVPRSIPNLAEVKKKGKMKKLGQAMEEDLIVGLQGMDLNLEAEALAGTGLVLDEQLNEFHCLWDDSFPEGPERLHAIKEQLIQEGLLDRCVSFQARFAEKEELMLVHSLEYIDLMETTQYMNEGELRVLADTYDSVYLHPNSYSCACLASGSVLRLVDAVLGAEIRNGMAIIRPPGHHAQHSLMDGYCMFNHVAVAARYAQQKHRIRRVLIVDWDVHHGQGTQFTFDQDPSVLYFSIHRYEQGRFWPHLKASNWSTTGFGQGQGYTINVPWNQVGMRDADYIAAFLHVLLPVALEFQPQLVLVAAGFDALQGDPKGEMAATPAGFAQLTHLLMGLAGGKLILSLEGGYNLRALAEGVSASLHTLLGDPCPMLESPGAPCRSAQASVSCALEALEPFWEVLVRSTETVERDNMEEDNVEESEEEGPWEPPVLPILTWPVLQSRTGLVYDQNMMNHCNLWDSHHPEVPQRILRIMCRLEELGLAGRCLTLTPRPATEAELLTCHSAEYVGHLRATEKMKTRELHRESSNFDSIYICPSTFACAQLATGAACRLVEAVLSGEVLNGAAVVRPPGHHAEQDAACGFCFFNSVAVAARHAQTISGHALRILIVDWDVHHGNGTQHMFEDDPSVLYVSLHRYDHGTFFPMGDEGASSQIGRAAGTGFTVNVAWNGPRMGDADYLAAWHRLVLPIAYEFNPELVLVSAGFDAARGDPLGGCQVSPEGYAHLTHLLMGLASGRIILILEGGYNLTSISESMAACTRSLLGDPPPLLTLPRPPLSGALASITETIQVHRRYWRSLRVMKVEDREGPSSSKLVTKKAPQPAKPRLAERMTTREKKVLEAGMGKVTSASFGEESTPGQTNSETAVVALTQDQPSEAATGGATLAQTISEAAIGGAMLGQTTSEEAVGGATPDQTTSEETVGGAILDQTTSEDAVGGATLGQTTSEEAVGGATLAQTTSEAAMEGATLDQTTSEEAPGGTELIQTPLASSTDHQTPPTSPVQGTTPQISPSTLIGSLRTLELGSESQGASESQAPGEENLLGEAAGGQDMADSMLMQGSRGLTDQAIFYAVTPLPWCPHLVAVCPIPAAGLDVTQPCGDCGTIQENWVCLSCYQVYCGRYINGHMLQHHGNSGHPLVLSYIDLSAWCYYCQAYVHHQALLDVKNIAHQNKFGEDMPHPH

[2] = biological target: Protein deacetylase HDAC6 (Homo sapiens) (UniProt Q9UBN7); conditions: at 10 µM; remark: listed apart in the source

Compound	inhibition [1]	inhibition [2] [%]
O=C(O)c1ccc2c(c1)nc(Nc1cccc(Cl)c1)c1ccncc12	-4.86%	
CCCCCCCCCCCCCCCC(=O)N[C@@H](CCC(=O)NCCCC[C@H](NC(=O)[C@H](C)NC(=O)[C@H](C)NC(=O)[C@H](CCC(N)=O)NC(=O)CNC(=O)[C@H](CCC(=O)O)NC(=O)[C@H](CC(C)C)NC(=O)[C@H](Cc1ccc(O)cc1)NC(=O)[C@H](CO)NC(=O)[C@H](CO)NC(=O)[C@@H](NC(=O)[C@H](CC(=O)O)NC(=O)[C@H](CO)NC(=O)[C@@H](NC(=O)[C@H](Cc1ccccc1)NC(=O)[C@@H](NC(=O)CNC(=O)[C@H](CCC(=O)O)NC(=O)[C@H](C)NC(=O)[C@@H](N)Cc1cnc[nH]1)[C@@H](C)O)[C@@H](C)O)C(C)C)C(=O)N[C@@H](CCC(=O)O)C(=O)N[C@@H](Cc1ccccc1)C(=O)N[C@H](C(=O)N[C@@H](C)C(=O)N[C@@H](Cc1c[nH]c2ccccc12)C(=O)N[C@@H](CC(C)C)C(=O)N[C@H](C(=O)N[C@@H](CCCNC(=N)N)C(=O)NCC(=O)N[C@@H](CCCNC(=N)N)C(=O)NCC(=O)O)C(C)C)[C@@H](C)CC)C(=O)O	-0.77%	
O=Cc1ccc(CO)o1	-2.99%	
Oc1ccc(OCc2ccccc2)cc1	87%	
CC(C)Oc1ccc2c(=O)c3cc(C(=O)O)ccc3oc2c1	76.3%	
CCOc1ccc(-n2c([C@@H](C)N(Cc3cccnc3)C(=O)Cc3ccc(OC(F)(F)F)cc3)nc3ncccc3c2=O)cc1	-2.97%	
O=C1OC2(c3cc(I)c(O)c(I)c3Oc3c2cc(I)c(O)c3I)c2c(Cl)c(Cl)c(Cl)c(Cl)c21	31.9% and 41.8%	
Oc1cccc(-c2c3nc(c(-c4cccc(O)c4)c4ccc([nH]4)c(-c4cccc(O)c4)c4nc(c(-c5cccc(O)c5)c5ccc2[nH]5)CC4)C=C3)c1	2.63%	
O=C(NCc1ccc2c(c1)OCO2)c1c(Cl)cccc1Cl	3.64%	
Cc1cc2ncc(C(=O)NCC(C)(C)NCC(=O)N3CCC[C@H]3C#N)cn2n1	2.17%	
CCOC(=O)c1c(C)n(C)c2ccc(O)cc12	0.03%	
CN(C)Cc1ccc(S(=O)(=O)n2ccc(/C=C/C(=O)NO)c2)cc1	97.8%	
CC(C)(C)c1ccc(S(=O)(=O)Nc2ccc(Cl)cc2C(=O)c2cc[n+]([O-])cc2)cc1	-2.23%	
N#Cc1cccc(-c2c[nH]c3ncnc(N4CCOCC4)c23)c1	-3.83%	
O=C(Nc1ccc(C(=O)O)c(O)c1)c1ccccc1	95.5%	
O=C(O)CCCc1ccccc1	-4.8%	
CC(C)(N)c1nc(-c2ccc(OC(F)(F)F)cc2)c[nH]1	3.83%	
O=C(/C=C/c1ccc(O)c(O)c1)O[C@H](Cc1ccc(O)c(O)c1)C(=O)O	3.24%	
Nc1nccs1	-0.93%	
C[C@H](NCc1ccc(OCc2ccccc2F)cc1)C(N)=O	69.9%	
O=c1c2ccccc2nc2n1CCCCC2	17.6%	
Cn1cc(C2=C(c3ccc(Cl)cc3Cl)C(=O)NC2=O)c2ccccc21	-3.78%	
O=C(NCC(=O)N1CCCCC1)Nc1ccc2nnsc2c1	4.96%	
Cn1cc(/C=C2/C(=O)Nc3cccnc32)c2ccccc21	66.2%	
O=C(CC(c1ccccc1)c1ccccc1)N1CCN(C(c2ccccc2)c2ccccc2)CC1	-2.23%	
CCCCNc1ncc(-c2ccc(CN3CCOCC3)cn2)c(N[C@H]2CC[C@H](O)CC2)n1	-9.04%	

Compound	inhibition [1]	inhibition [2] [%]
Nc1ccc(S(N)(=O)=O)cc1	-5.55%	
O=C(/C=C/c1ccc2c(c1)OCO2)N1CCCCC1	67.8%	
COc1ccc(-c2cc(=O)c3c(O)cc(O[C@@H]4O[C@H](CO[C@@H]5O[C@@H](C)[C@H](O)[C@@H](O)[C@H]5O)[C@@H](O)[C@H](O)[C@H]4O)cc3o2)cc1O	8.42%	
N#C/C(=C\c1ccc(O)c(O)c1)C(=O)NCCCCc1ccccc1	1.74%	
CCOC(=O)c1ccc(OC(=O)CCCCCNC(=N)N)cc1	22.4%	
OXALIPLATIN, CHEMBL414804		-4.35
CC(=O)NC[C@H]1CN(c2ccc(N3CCN(C(=O)CO)CC3)c(F)c2)C(=O)O1	-2.46%	
Nc1nccc(/C=C/c2ccccc2)n1	96.2%	
O=C(O)CCCCN(CCc1ccccc1OCc1ccc(CCc2ccccc2)cc1)Cc1ccc(C(=O)O)cc1	-4%	
O=C(NO)c1ccc(O)c(O)c1	56.3%	
CO/N=C1\C[C@@H](C(=O)NC[C@@H](O)c2ccccc2)N(C(=O)c2ccc(-c3ccccc3C)cc2)C1	-5.99%	
CC(C)(N)c1cc(C(=O)N[C@@H]2CCc3ccc(Oc4ccnc5c4CCC(=O)N5)cc3C2)cc(C(F)(F)F)c1	-1.36%	
COc1ccc2c(c1)C(C(=O)N(Cc1ccc(N(C)C)cc1)c1ccc(C(C)C)cc1)CCC2 (configuration not stated)	-3.38%	
C=C1CC/C=C(\C)CC[C@@H]2[C@@H]1CC2(C)C	2.39%	
Cc1cc(CCCOc2c(C)cc(-c3noc(C(F)(F)F)n3)cc2C)on1	-3.38%	
Cn1ccc2cc(NC(=O)Nc3cccnc3)ccc21	39.6%	
O=c1c2ccccc2oc2ccccc12	37.9%	
O=c1cc(-c2ccc(O)cc2)oc2cc(O)cc(O)c12	66.2%	
CCS(=O)(=O)c1ccc2oc(-c3ccc4ccccc4c3)nc2c1	37.2%	
O=C(NC1CCN(CCc2c[nH]c3ccccc23)CC1)c1ccccc1	22.6%	
CC(C)C[C@H](NC(=O)OCC1c2ccccc2-c2ccccc21)C(=O)O	-7.02%	
CC(C)(C)/[N+]([O-])=C/c1ccc(S(=O)(=O)O)cc1S(=O)(=O)O	-5.01%	
Cc1sc(C)c(C(=O)NC2(c3ccc(C(=O)O)cc3)CC2)c1Cc1ccc(C(F)(F)F)cc1	3.37%	
Cn1cc(-c2ccc(S(=O)(=O)n3ccc(/C=C/C(=O)Nc4ccccc4N)c3)cc2)cn1	9.5%	
CCCCCCCCCCCCCCCCCCCCCC(=O)Nc1ccn([C@@H]2O[C@H](CO)[C@@H](O)[C@@H]2O)c(=O)n1	-7.93%	
Cc1cc(C(=O)N2Cc3cnn(C)c3Nc3ccccc32)ccc1CNC(=O)N1CCC[C@H]1C(=S)N1CCCN(C)CC1	-1.87%	
